Screening data: PubChem BioAssay, several laboratories
CYP2C19 act = human CYP2C19 activators, primary screen, biochemical, luminescence. Cytochrome P450 2C19 (Homo sapiens), P33261. recombinant CYP2C19, luciferin-H EGE luminescence; hits give high values; 0 = fully inhibited enzyme, 1 = untreated enzyme. activation factor at 5 µM. 96,000 tested, under 10 active;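 active means activation factor of at least 2 at 5 µM in the primary screen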;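 further: 0 = wells with 2.5 mM tranylcypromine and 1 = vehicle-only wells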
Target sequence (P33261 whole entry, looked up): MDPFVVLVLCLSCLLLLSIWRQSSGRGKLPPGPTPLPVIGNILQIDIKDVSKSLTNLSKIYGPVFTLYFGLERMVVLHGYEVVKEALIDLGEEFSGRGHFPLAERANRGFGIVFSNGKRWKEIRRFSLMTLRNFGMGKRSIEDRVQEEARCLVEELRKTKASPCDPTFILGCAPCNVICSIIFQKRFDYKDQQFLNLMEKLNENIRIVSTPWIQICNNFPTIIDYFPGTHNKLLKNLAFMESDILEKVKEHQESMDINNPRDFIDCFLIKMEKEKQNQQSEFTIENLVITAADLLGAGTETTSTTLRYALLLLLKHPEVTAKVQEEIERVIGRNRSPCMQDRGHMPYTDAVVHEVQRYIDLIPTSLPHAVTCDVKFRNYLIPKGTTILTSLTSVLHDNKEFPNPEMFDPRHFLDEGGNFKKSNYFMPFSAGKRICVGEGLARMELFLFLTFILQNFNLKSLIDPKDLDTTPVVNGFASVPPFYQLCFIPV
CYP2C9 inhib = blockers of cytochrome P450 2C9 activity – biochemical, luminescence, ADME assay, primary screen; P11712; CYP2C9 Supersomes, luciferin-H conversion; inhibition, % at 5 µM; 96,000 tested, 20% active; AID 777, 2007;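 active means blocking of liver enzyme CYP2C9 beyond about 50% at 5 µM, limit read from the data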
CYP2C19 inh = blockers of cytochrome P450 2C19 activity – biochemical, luminescence, ADME assay, primary screen | CYP2C19 Supersomes, luciferin-H EGE luminescence, 30 min | P33261 | inhibition, % at 5 µM | 96,000 tested, 21% active;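 active means CYP2C19 inhibition above a set limit at 5 µM in the primary screen, cut at about 50% in these data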;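 further: plate controls were negative control wells for no effect and 2.5 mM tranylcypromine positive control for full effect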
Measles CPE = compounds protecting cells from measles virus cytopathic effect, primary screen, measles RdRp inhibitor project, single point, MLSMR library, absorbance. Measles virus-infected cells, CPE protection. protection (pct of control), % at 4 µM. 140,000 tested, 1.5% active. AID 841, 2007; in the data active means protection mostly above about 24%, no sharp cut-off; inactive means mostly below about 26%
CYP2C9 act = human CYP2C9 activators, primary screen, biochemical, luminescence. Cytochrome P450 2C9 (Homo sapiens), P11712. recombinant CYP2C9, luciferin-H conversion; hits give high values; factor 1 = untreated enzyme, 0 = blocked. activation factor at 5 µM. 96,000 tested, 1.4% active. AID 1024, 2008;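 active means activation factor of 2 or more for CYP2C9 at a 5 µM dose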;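 further: 0 = sulfaphenazole-blocked wells and 1 = vehicle-only wells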
Starred values were filed as active, the others as inactive. Only some compounds are listed: those with a hit (about 22% of all), similar ones and a draw of the others.

How did Cc1c(NC(=O)CN2C(=O)c3ccccc3S2(=O)=O)c(=O)n(-c2ccccc2)n1C do in these assays?
Measles CPE: 11

How did Nc1nc(N)nc(-c2ccccn2)n1 do in these assays?
CYP2C19 act: 0.8; CYP2C9 inhib: -2; CYP2C19 inh: 20; Measles CPE: 5; CYP2C9 act: 1

What do the screens show for `COC(=O)CN(c1nc(C)cc(OC)n1)S(=O)(=O)c1ccc(C)cc1`?
CYP2C19 act: 0.7; CYP2C9 inhib: 18; CYP2C19 inh: 26; Measles CPE: 20; CYP2C9 act: 0.8

How did COc1ccc(S(C)(=O)=O)cc1S(C)(=O)=O do in these assays?
CYP2C19 act: 1.1; CYP2C9 inhib: -16; CYP2C19 inh: -9; Measles CPE: 11; CYP2C9 act: 1.2

Results for CC1(C)CC(=O)C2=C(C1)N(c1ccccc1)C(=O)CC2c1ccsc1 (centres undefined) ?
CYP2C19 act: 0.1; CYP2C9 inhib: 26; CYP2C19 inh: 88*; Measles CPE: 11; CYP2C9 act: 0.7

What do the screens show for `COc1ccc(S(=O)(=O)NCc2ccccc2)cc1`?
CYP2C19 act: 0; CYP2C9 inhib: -73; CYP2C19 inh: 97*; Measles CPE: 5; CYP2C9 act: 1.7

How did CCc1ccc(NC(=O)c2onc(C)c2Cl)cc1 do in these assays?
CYP2C19 act: 1.1; CYP2C9 inhib: 4; CYP2C19 inh: -6; Measles CPE: 14; CYP2C9 act: 1

How did CCOC(=O)N1CCN(c2cc(=O)n(Cc3ccc(F)cc3)c(=O)[nH]2)CC1 do in these assays?
Measles CPE: 14

Results for CCCn1c(SCC(=O)c2ccc(CC)cc2)n[nH]c1=O ?
CYP2C19 act: 1; CYP2C9 inhib: 11; CYP2C19 inh: 0; Measles CPE: 9; CYP2C9 act: 0.9

What do the screens show for `O=C(c1ccc(S(=O)(=O)N2CCCCCC2)cc1)N1CCN(c2ccccn2)CC1`?
CYP2C19 act: 0.9; CYP2C9 inhib: 69*; CYP2C19 inh: 8; Measles CPE: 6; CYP2C9 act: 0.3

What do the screens show for `O=S(=O)(Nc1nc2ccccc2s1)c1ccc(Br)s1`?
CYP2C19 act: 0.2; CYP2C9 inhib: 96*; CYP2C19 inh: 81*; Measles CPE: 9; CYP2C9 act: 0

What do the screens show for `CCN(CC)S(=O)(=O)c1ccc(NC(=O)CSc2ncnc3ccccc23)cc1`?
Measles CPE: 6

What do the screens show for `O=C(Nc1nccs1)c1csc2c1CCCC2`?
Measles CPE: 27

Results for O=C(CSc1nnnn1-c1ccc(O)cc1)Nc1cccc(S(=O)(=O)N2CCCC2)c1 ?
CYP2C19 act: 0.1; CYP2C9 inhib: 38; CYP2C19 inh: 93*; Measles CPE: 7; CYP2C9 act: 0.6

What do the screens show for `CNc1nnc(-c2ccc(N(C)C)cc2)s1`?
Measles CPE: 3

What do the screens show for `O=C(COc1ccccc1CNCc1ccccc1)Nc1ccccc1`?
CYP2C19 act: 0.1; CYP2C9 inhib: 45; CYP2C19 inh: 93*; Measles CPE: 9; CYP2C9 act: 0.6

How did CCSc1nc2c(c(=O)[nH]1)C(c1ccncc1)C(C(=O)OC)=C(C)N2 (centres undefined) do in these assays?
CYP2C19 act: 0.2; CYP2C9 inhib: 52*; CYP2C19 inh: 76*; Measles CPE: 27; CYP2C9 act: 0.5

How did N=c1c(C(=O)NCc2ccco2)cc2c(=O)n3ccccc3nc2n1Cc1ccc(Cl)cc1 do in these assays?
CYP2C19 act: 0.6; CYP2C9 inhib: 64*; CYP2C19 inh: 39; Measles CPE: 6; CYP2C9 act: 0.4

Results for O=C(/C(=C\c1ccccc1)c1nc2ccccc2[nH]1)c1ccc(Cl)cc1 ?
Measles CPE: 3

What do the screens show for `Cc1cccc(OCCCc2c(C)n[nH]c2C)c1`?
CYP2C19 act: 0.1; CYP2C9 inhib: 57*; CYP2C19 inh: 92*; Measles CPE: 3; CYP2C9 act: 0.4

Results for COc1ccc(-n2c(SCC(N)=O)nc3sc4c(c3c2=O)CCN(C)C4)cc1 ?
CYP2C19 act: 0.3; CYP2C9 inhib: 33; CYP2C19 inh: 73*; Measles CPE: 21; CYP2C9 act: 0.7

How did COc1cccc(-c2noc(-c3cccnc3)n2)c1 do in these assays?
CYP2C19 act: 0.8; CYP2C9 inhib: 18; CYP2C19 inh: 24; Measles CPE: 1; CYP2C9 act: 0.8

How did Cc1ccc(-c2ccc(/C=N/n3cnnc3)o2)cc1Cl do in these assays?
CYP2C19 act: 0.4; CYP2C9 inhib: 61*; CYP2C19 inh: 64*; Measles CPE: 26; CYP2C9 act: 0.4

What do the screens show for `CCOC(=O)/C(=C\c1cn(C)c2ccccc12)[N+](=O)[O-]`?
Measles CPE: 27

How did CCS(=O)(=O)c1ccc2c(c1)N(S(=O)(=O)c1ccc(OC)cc1)CC(C(=O)O)O2 (centres undefined) do in these assays?
Measles CPE: 9

Results for C/C(=N\N1CCN(C2c3ccccc3-c3ccccc32)CC1)c1cccnc1 ?
CYP2C19 act: 0.3; CYP2C9 inhib: 73*; CYP2C19 inh: 66*; Measles CPE: 13; CYP2C9 act: 0.3

Results for COc1ccc(CCn2c(N)c(C(=O)NCc3ccco3)c3nc4ccccc4nc32)cc1OC ?
CYP2C19 act: 0.2; CYP2C9 inhib: 56*; CYP2C19 inh: 77*; Measles CPE: 14; CYP2C9 act: 0.4

Results for Cc1ccc(CNC(=O)C2CCN(S(=O)(=O)N3CCC4(CC3)OCCO4)CC2)cc1 ?
Measles CPE: 10

How did COc1ccccc1C(=O)Oc1cc(N)n(S(=O)(=O)c2ccc(C)cc2)n1 do in these assays?
CYP2C19 act: 0.6; CYP2C9 inhib: 81*; CYP2C19 inh: 39; Measles CPE: 3; CYP2C9 act: 0.2

How did O=C1CN(C(=O)COc2ccccc2)CCN1 do in these assays?
Measles CPE: 12

Results for O=C(CC1CCS(=O)(=O)C1)Nc1ccc[nH]c1=O (centres undefined) ?
CYP2C19 act: 0.8; CYP2C9 inhib: -5; CYP2C19 inh: 15; Measles CPE: 21; CYP2C9 act: 1.1

What do the screens show for `CCCOC(=O)Nc1cccc(C(C)=O)c1`?
Measles CPE: 5

How did CCN(CC)CCN1C(=O)C(O)=C(C(C)=O)C1c1ccccc1 (centres undefined) do in these assays?
CYP2C19 act: 1; CYP2C9 inhib: -2; CYP2C19 inh: 2; CYP2C9 act: 1

What do the screens show for `Cc1cc(CN2CCN(CCC#N)CC2)c(O)c(C2(C)CCCCC2)c1`?
CYP2C19 act: 0.9; CYP2C9 inhib: 20; CYP2C19 inh: 14; Measles CPE: 24; CYP2C9 act: 0.8

How did c1ccc(OCc2nn3c(-c4ccco4)nnc3s2)cc1 do in these assays?
CYP2C19 act: 0.3; CYP2C9 inhib: 49; CYP2C19 inh: 67*; Measles CPE: 16; CYP2C9 act: 0.5
